This passage reports Potency results from PubChem BioAssay (NCATS).

Records with an inconclusive call do not appear. The source made the active and inactive calls. The call rests on the fitted dose curve; in most records, active means well fitted curve in the direction sought with a large enough effect; inconclusive means small, poorly fitted or top-dose-only effect, or another doubt; inactive means no such curve, though single readings can be large; an effect the other way counts as inactive or inconclusive.

Test [1] is described as follows: qHTS Screen of the MIPE 4.0 Collection Against Ewings Sarcoma (RDES) (AID 1259252). Further: nearly all actives have a fitted effect of over 35% in size. To be noted: RD-ES Ewing sarcoma viability, CellTiter-Glo, 48 h; series mostly up to 45.8 µM. The procedure, abridged:
(§1)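 Cells plated in serum-containing RPMI (5% FBS) and treated with compound dilutions for 48 h. Readout luminescent viability; normalization relied on vehicle (no inhibition) and media-only columns (full inhibition).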
A general note: qHTS replaces the single test concentration by a dilution series.

A short description of test [2]: qHTS Screen of the MIPE 4.0 Collection Against Ewings Sarcoma (TC71) (AID 1259253). Further: nearly all actives have a fitted effect of over 40% in size. Particulars: TC71 Ewing sarcoma viability, CellTiter-Glo, 48 h; series mostly up to 45.8 µM. The procedure, abridged: as §1
A short description of test [3]: qHTS Screen of the MIPE 4.0 Collection Against Ewings Sarcoma (EW8) (AID 1259255). Further: nearly all actives have a fitted effect of over 35% in size. To be noted: EW8 Ewing sarcoma viability, CellTiter-Glo, 48 h; series mostly up to 45.8 µM. In outline: as §1
Test [4] in a line: qHTS Screen of the MIPE 4.0 Collection Against Ewings Sarcoma (TC32) (AID 1259256). Further: nearly all actives have a fitted effect of over 45% in size. Particulars: TC32 Ewing sarcoma viability, CellTiter-Glo, 48 h; series mostly up to 45.8 µM. The procedure, abridged:
as §1

Test [5] can be described thus: P-glycoprotein substrates identified in KB-8-5-11 adenocarcinoma cell line, qHTS therapeutic library screen (AID 1346987). Further: nearly all actives have a fitted effect of over 65% in size. Particulars: KB-8-5-11 (P-gp overexpressing) viability, CellTiter-Glo, 72 h; series mostly up to 44.5 µM. In outline: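 Compounds are pinned in dose-response onto KB-8-5-11 cells (500 cells/well, colchicine-free medium) and left 72 h at 37 degree C. CellTiter-Glo luminescence then yields AC50 values.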

Test [6] in a line: NS1 protein of Zika virus - qHTS assay to identify small molecule inhibitors in human HEK 293 cells (AID 1347053). Further: nearly all actives have a fitted effect of over 55% in size. Particulars: HEK293 ZIKV MR766 infection, NS1 TR-FRET, 24 h; series mostly up to 46.1 µM. In outline:
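In this cell-based screen, HEK 293 cultures received compound for one hour before Zika MR766 at MOI = 0.5. NS1 was quantified 24 hours later by TR-FRET, normalized to virus-free wells and infected wells.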
Potency means the concentration at half of the fitted maximal effect.

As to `N#C[C@H](O[C@@H]1O[C@H](CO[C@@H]2O[C@H](CO)[C@H](O)[C@H](O)[C@H]2O)[C@H](O)[C@H](O)[C@H]1O)c1ccccc1`, the Potency in test [1] was 23500 nM (active); in test [2], 20900 nM (active); in test [3], 20900 nM (active); in test [4], 26400 nM (active); in test [5] it was 20900 nM (active).

On to `CC(=O)OCC1=C(C(=O)O)N2C(=O)[C@@H](N)[C@@H]2SC1`, for which the Potency entry in test [1], in test [2], in test [3], in test [4], in test [5] and in test [6] was “inactive” each time.

For the compound `Cc1c(N)nc([C@H](CC(N)=O)NC[C@@H](N)C(N)=O)nc1C(=O)N[C@H](C(=O)N[C@@H](C)[C@H](O)[C@@H](C)C(=O)N[C@@H](C(=O)NCCc1nc(-c2nc(C(=O)NCCC[S+](C)C)cs2)cs1)[C@@H](C)O)C(O[C@H]1O[C@H](CO)[C@H](O)[C@@H](O)[C@@H]1O[C@H]1O[C@H](CO)[C@@H](O)[C@H](OC(N)=O)[C@H]1O)c1cnc[nH]1` (stereo partly drawn), the Potency was 1050 nM (active) in test [1]; 526 nM (active) in test [2]; 264 nM (active) in test [3]; 418 nM (active) in test [4]; 2960 nM (active) in test [6].

In the case of `COC[C@H]1OC(=O)c2coc3c2[C@@]1(C)C1=C(C3=O)[C@@H]2CC[C@H](O)[C@@]2(C)C[C@@H]1OC(C)=O`, the Potency is 5900 nM (active) in test [1], 13200 nM (active) in test [2], 6620 nM (active) in test [3] and 2090 nM (active) in test [4].

In the case of `CO[C@H]1CCC(O[C@H]2C[C@H]([C@]3(C)CC[C@]4(C[C@H](O)[C@@H](C)[C@@H]([C@@H](C)C=C(C)C(=O)[C@H](C)C[C@H](C)C(=O)O)O4)O3)O[C@]3(O[C@@H]([C@H]4O[C@@](O)(CO)[C@H](C)C[C@H]4C)C[C@H]3C)[C@H]2C)O[C@H]1C` (stereo partly drawn), the Potency was 418 nM (active) in test [1], 332 nM (active) in test [2] and 418 nM (active) in test [4].
